# Measurements taken from PubChem BioAssay (NCI).
# The panel holds about 83,000 compounds, 20% with a hit somewhere; the sample as a whole holds those more often.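 Each cell line was grown in a 96-well plate and treated with one concentration of compound for 48 hours. Values below 10 were considered active.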 Activity calls are given as the source filed them.
# Test system: IGROV1 ovarian
# Test: NCI-60 one-dose screen, 48 h (100 = growth as untreated, 0 = no growth, -100 = all killed)
# Details: 10 µM
row,SMILES,growth
1,O=C(O)c1ccc(-n2cc(CNc3ccc(Cl)cc3)c(-c3ccccc3)n2)cc1,92.1% (inactive)
2,Cc1ccc(C(=O)C2C(=O)C3CCC2C3)cc1 (stereo not given),113% (inactive)
3,COc1cc2c(Nc3ccc(S(N)(=O)=O)cc3)ncnc2c(OC)c1OC,96.1% (inactive)
4,CN1CCN(CC(=O)Nc2cccc(-n3cc(-c4ccncc4)c(-c4ccc(Cl)c(O)c4)n3)c2)CC1,57.5% (inactive)
5,O=[N+]([O-])c1cccc(/C=N/NC(=S)NC23CC4CC(CC(C4)C2)C3)c1,76.3% (inactive)
6,CN1CCN(c2cc3c(cc2F)c(=O)c(C(=O)O)cn3-c2ccc(F)cc2)CC1,103% (inactive)
7,O=C(CN1CCN(C(=O)c2ccccc2)CC1)Nc1ccccc1SCc1ccccc1,84.2% (inactive)
8,Clc1ccc2c(c1)C(N1CCNCC1)=Nc1ccccc1O2,48.1% (inactive)
9,CCOC(=O)c1cc(C(=O)c2cc(OC)c(OC)c(OC)c2)n2ncc3ccccc3c12,75.9% (inactive)
10,CC(=O)C1CCC2C3CC=C4CC(SC(=N)N)CCC4(C)C3CCC12C (stereo not given),35.7% (inactive)
11,COc1cc2c(Nc3ccc(-c4ccc(N)cc4)cc3)ncnc2c(OC)c1OC,22.5% (inactive)
12,C#C[C@]1(O)CCC2C3CCc4cc(OC5CCCC5)ccc4C3CC[C@@]21C (stereo not given in full),101% (inactive)
13,Cc1cc(SC#N)cc(C(C)(C)C)c1O,100% (inactive)
14,Cc1cc(CCNC=O)c(C)c2c1sc1ccccc12,122% (inactive)
15,CO[C@H]1CC(O[C@@H]2/C(C)=C/C[C@@H]3C[C@@H](C[C@]4(C=C[C@H](C)[C@@H](C5CCCCC5)O4)O3)OC(=O)[C@@H]3C=C(C)[C@@H](O)[C@H]4OC/C(=C\C=C\[C@@H]2C)[C@]43O)O[C@@H](C)C1O[C@H]1C[C@H](OC)[C@@H](O)[C@H](C)O1 (stereo not given in full),-54.7% (active)
